ELG1 DNA repair: qHTS screen for small molecules that inhibit ELG1-dependent DNA repair in human embryonic kidney (HEK293T) cells expressing luciferase-tagged ELG1 | HEK293T ELG1-luciferase reporter, luminescence, 16 h; DNA damage induced by 5-fluorouridine | Potency, µM (series often up to 46.1 µM), without a hit: top-dose activity change, negative = inhibition, hits mostly inhibitors | 2.3% of 330,000 active | AID 504467, 2011; note: % is set by controls: 0 for no effect and ±100 for the full control effect; nearly all actives have a fitted effect of over 55% in size
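In this reporter screen, reduction of luminescence relative to DMSO vehicle indicated activity. Compounds and 5-fluorouridine were added together to 2,000 cells per well, incubated for 16 hr at 37 °C, then developed with ONE-Glo.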
NPC1 promoter act: qHTS Assay for NPC1 Promoter Activators | Huh7 NPC1 promoter luciferase reporter, 24 h | AID 485313, 2010 | 2.4% of 320,000 active | Potency, µM (titrated, usually from 9.22 µM), inactives show at the highest dose activation, usual class: activators; note: % of control where 0% means no effect; nearly all actives have a fitted effect of over 60% in size
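Quantitative HTS used a cell-based reporter: Huh7 cells stably bearing the NPC1 promoter upstream of luciferase were treated with compounds for 24 h, and promoter activation was read as luminescence.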
SMN2 splice up: qHTS Assay for Enhancers of SMN2 Splice Variant Expression | HEK293 SMN2-luciferase splicing reporter, luminescence, 30-36 h | Potency, µM (series often up to 46.1 µM), for inactives: at the highest dose activity change, positive = activation, usual class: activators | 2.8% of 210,000 active | AID 1458, 2008; note: % of control where 0% means no effect; nearly all actives have a fitted effect of over 55% in size
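HEK293 cells carry an SMN2 […]–luciferase reporter in which exon 7 inclusion puts luciferase in frame. Cells were plated 10-12 h before compound addition, then incubated 30-36 h at 37C. ONE-Glo luminescence was read; sodium butyrate at 4.5 mM final served as control.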
FLuc counter: qHTS profiling assay for firefly luciferase inhibitor/activator using purifed enzyme and Km concentrations of substrates (counterscreen for miR-21 project) | Luciferin 4-monooxygenase (Photinus pyralis), P08659 | 6.9% of 360,000 active | purified FLuc, Km substrates, luminescence inhibition | Potency, µM (highest dose often 57.5 µM), for inactives: top-dose activity change, negative = inhibition, usual class: inhibitors | AID 588342, 2011;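 note: plate controls were vehicle for no effect and reference inhibitor for full effect; nearly all actives have a fitted effect of over 55% in size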
Target sequence (P08659 whole entry, looked up): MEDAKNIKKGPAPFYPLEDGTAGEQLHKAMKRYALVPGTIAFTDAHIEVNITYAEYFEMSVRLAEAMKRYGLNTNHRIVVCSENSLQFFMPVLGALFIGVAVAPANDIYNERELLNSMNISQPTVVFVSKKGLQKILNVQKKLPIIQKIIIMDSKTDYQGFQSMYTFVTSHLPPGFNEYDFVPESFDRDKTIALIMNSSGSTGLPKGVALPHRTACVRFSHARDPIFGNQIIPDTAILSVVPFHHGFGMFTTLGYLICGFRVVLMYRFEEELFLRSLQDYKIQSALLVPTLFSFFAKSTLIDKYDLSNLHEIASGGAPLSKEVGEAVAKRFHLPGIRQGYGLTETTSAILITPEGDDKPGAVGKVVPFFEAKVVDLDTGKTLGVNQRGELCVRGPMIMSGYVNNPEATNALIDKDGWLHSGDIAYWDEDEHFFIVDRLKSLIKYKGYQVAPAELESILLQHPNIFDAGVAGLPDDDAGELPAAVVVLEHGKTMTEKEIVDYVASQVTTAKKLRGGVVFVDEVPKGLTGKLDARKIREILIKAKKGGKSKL
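Biochemical qHTS of compounds, final roughly 60 µM downward over six points, against 10 nM purified firefly luciferase using Km concentrations of substrates (10 uM D-luciferin, 10 uM ATP) in Tris acetate pH 7.5 buffer; luminescence output.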
ELG1 genotox: qHTS screen for small molecules that induce genotoxicity in human embryonic kidney (HEK293T) cells expressing luciferase-tagged ELG1 | AID 504466, 2011 | Potency, µM (doses to about 46 µM), for the others: top-dose activity change, positive = activation, actives largely listed as activators | 1.3% of 330,000 active | HEK293T ELG1-luciferase reporter, luminescence, 16 h; note: % of control where 0% means no effect; nearly all actives have a fitted effect of over 60% in size
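DMSO vehicle served as control against compound-treated ELG1-luciferase HEK293T cells; exposure lasted 16 hr at 37 °C and 5% CO2, followed by ONE-Glo luminescence detection after 30 min.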
Rab9 prom act: qHTS Assay for Rab9 Promoter Activators; Huh7 Rab9 promoter-luciferase reporter, luminescence, 24 h; Potency, µM (doses to about 9.22 µM), inactives show at the highest dose activation, negative = inhibition, most hits filed as activators; 2.8% of 320,000 active; AID 485297, 2010; note: % of control where 0% means no effect; nearly all actives have a fitted effect of over 60% in size
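Cells were plated at 1500 per well in reduced-serum medium with 10% FBS and left 2 h. Compound in DMSO was then added for 24 h at 37 °C. Reporter signal was read by luminescence after 10 min with luciferase detection reagent.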
* hit, by the source's call; ? = inconclusive; · = no result shown; [ ] = dose if it differs, or a comment. In the library only some 9.4% were active in any assay of this set; here they are far more common. Calls come from the whole dose curve; as a rule, active = well fitted curve in the direction sought with a large enough effect; inconclusive = small, poorly fitted or top-dose-only effect, or another doubt; inactive = no such curve, though single readings can be large; an effect the other way counts as inactive or inconclusive. Potency is the fitted concentration of half-maximal effect.

SMILES	ELG1 DNA repair	NPC1 promoter act	SMN2 splice up	FLuc counter	ELG1 genotox	Rab9 prom act
Nc1ccccc1-c1nc2ccccc2[nH]c1=O	?	?	·	24µM*	7%	?
CCOc1ccc(-c2nnc(SCC(=O)NC3CC3)o2)cc1	?	-8%	·	?	7%	-7%
O=[N+]([O-])c1ccc(O)c(N=Cc2sc3ccccc3c2O)c1	0%	15%	-77%	11µM*	13%	-17%
CCOC(=O)N1CCN(C(=O)c2ccc(Cn3c(=S)[nH]c4cc5c(cc4c3=O)OCO5)cc2)CC1	23µM*	-2%	-49%	3%	-7%	1%
COc1cccc(-c2nnc(SCc3cccnc3)o2)c1	?	?	12%	24µM*	13%	4µM*
Cc1ccc(NC(=O)COC(=O)CNC(=O)C2CCCCC2)cc1S(=O)(=O)N(C)C	13%	·	·	·	-3%	·
O=C(c1c(Cl)nc2sccn12)N(C(=O)c1c(Cl)nc2sccn12)c1ccc(Cl)cn1	?	15%	13µM*	-13%	3.7µM*	18%
CNc1ncnc2c1ncn2[C@@H]1O[C@H](COP(=O)(O)O)[C@@H](O)[C@H]1O	·	·	-2%	·	·	·
O=S(=O)(c1cccc2nonc12)N1CCN(c2ccc(F)cc2)CC1	?	-1%	·	27µM*	6%	-8%
C=CCn1c(SCc2ccc(C(=O)Nc3ccccc3)cc2)nnc1-c1ccccc1	0%	13%	-14%	13µM*	-7%	10%
Cc1cccc(OCC(=O)N2CCC(c3nc4ccccc4o3)CC2)c1C	·	·	·	-17%	·	·
Cn1c(CCNC(=O)c2ccccc2)nc2cc(NC(=O)c3ccco3)ccc21	?	21%	27%	?	?	28%
CSc1ccc(N/N=C(/C#N)S(=O)(=O)C(C)(C)C)cc1	18µM*	2%	-55%	?	-12%	-1%
CCC(=O)Nc1cccc(C(=O)c2ccccc2)c1	0%	0%	3%	-8%	10%	2%
COc1cc(NC(=O)c2cccs2)c(C(=O)OCC(=O)c2cc(C)n(-c3ccc(F)cc3)c2C)cc1OC	?	0%	-9%	9.5µM*	8%	0%
Cc1cccc(NC(=O)c2c(C)cc(C)nc2SCC(=O)Nc2c(C)cc(C)cc2C)c1	·	·	·	-5%	·	·
CCNC(=S)NNC(=O)c1csc(C)c1	3%	7%	20%	2%	-1%	11%
COc1ccc(-n2c(=O)c(C)nc3cnc(N4CCNCC4)nc32)cc1	·	·	1%	·	·	·
Cc1[nH]c2ccccc2c1C(=O)/C=C/c1ccccc1	?	3.2µM*	28%	4.8µM*	14%	?
Cc1cc(C(=O)N/N=C/c2c(C)[nH]n(-c3ccccc3)c2=O)n[nH]1	7%	0%	·	5.4µM*	2%	-2%
CC(C)(C)CC(C)(C)c1cc(O)c(O)c(CN2CCCCC2)c1	·	·	-7%[9.22 µM]	·	·	·
O=C1C=CC(O)(c2cc(=O)c3c(O)cc(O)cc3o2)C=C1	3.3µM*	-37%	-101%	?	-17%	-45%
CCOC(=O)c1sc(Nc2ccccc2Cl)nc1C	?	?	·	15µM*	?	?
Cc1ccc2occ(CC(=O)Nc3ccc(Cl)c(C(F)(F)F)c3)c2c1	·	·	-26%	3%	·	·
CCNC(=S)NNC(=O)c1cc(-c2ccccc2C)nc2ccccc12	-8%	-7%	-9%	17µM*	-6%	-4%
SMILES	ELG1 DNA repair	NPC1 promoter act	SMN2 splice up	FLuc counter	ELG1 genotox	Rab9 prom act
Cc1ccc(Sc2c(C)nn(-c3ccccc3)c2OC(=O)CC(C)C)cc1	·	·	2%	?	·	·
CCN1CCN(C(=O)/C(C#N)=C/c2ccc(OC(F)F)cc2)CC1	-7%	-1%	0%	-1%	0%	2%
O=C(O)c1c2c(c(O)c3c1CN(C1CCCCC1)CO3)OCN(C1CCCCC1)C2	·	·	11%[9.22 µM]	·	·	·
CCN(CC)S(=O)(=O)c1cc(C(=O)Oc2cccc(-c3cnc4ccccc4n3)c2)ccc1OC	?	?	13µM*	-17%	10%	?
Cc1ccc(O)c(C(=O)/C=C/c2ccc3c(c2)OCCCO3)c1	?	?	?	5.4µM*	?	?
CCN(CC)c1ccc2nc3ccccc3[n+](CC)c2c1	3.7µM*	-45%	·	15µM*	-35%	-48%
O=C(NNc1nc2ccccc2s1)c1ccccc1F	22%	7%	0%	-1%	-2%	2%
O=C(Nc1nnc(C(F)(F)F)s1)c1ccc(Br)s1	?	?	?	8.5µM*	11%	12%
O=C(NC(=S)N1CCCc2ccccc21)c1ccc(Cl)cc1	?	15%	?	6.7µM*	16%	26%
c1ccc2[nH]c(-c3ccncc3)nc2c1	?	15%	·	?	5%	19%
Cc1ccc(-c2nc3ccccc3o2)cc1NC(=S)NC(=O)/C=C/c1ccco1	?	-17%	-12%	?	4%	-1%
COc1ccc(CC(=O)Nc2oc(-c3ccccc3)c(-c3ccccc3)c2C#N)cc1OC	23µM*	-2%	-28%	-3%	-1%	-2%
COc1ccccc1-c1nnc(NC(C)=O)s1	?	?	25µM*	6.7µM*	?	?
CC(C)CCn1c(Oc2ccc(Cl)cc2)nc2c1c(=O)n(C)c(=O)n2C	21µM*	-6%	-14%	0%	-12%	-8%
CC(C)N(CC(=O)O)CC(=O)O	·	·	-12%[9.22 µM]	·	·	·
C/C(N)=C(/C#N)C(=O)CSc1ncnc2ccccc12	8%	-1%	9%	-4%	4%	0%
